Data as given in publication PMC5540273 (PLoS ONE, 2017).

What was measured:
Details in all cases: concentration: 1 μM, replicates: in singlicate; n = 1
FGFR1 = tested on: FGFR1
FGFR2 = tested on: FGFR2
FGFR3 = tested on: FGFR3
FGFR4 = tested on: FGFR4
FGR = tested on: FGR
FLT1 = tested on: FLT1
FLT3-autoinhibited = tested on: FLT3-autoinhibited
FLT3 = tested on: FLT3
FLT4 = tested on: FLT4
FRK = tested on: FRK
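Also: KINOMEscan kinase panel screen.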

Row | SMILES | %Inh (FGFR1) [%] | %Inh (FGFR2) [%] | %Inh (FGFR3) [%] | %Inh (FGFR4) [%] | %Inh (FGR) [%] | %Inh (FLT1) [%] | %Inh (FLT3-autoinhibited) [%] | %Inh (FLT3) [%] | %Inh (FLT4) [%] | %Inh (FRK) [%]
1 | Cl.Cl.NCC(NCc1ccc(-c2ccnc3[nH]ccc23)s1)c1ccccc1 (stereo not drawn) [GSK1321565] | 4 | 0 | 19 | 1 | 23 | 18 | 12 | 75 | 5 | 0
2 | Cn1cc(-c2[nH]c3cc(NC(=O)[C@H](N)C4CCCCC4)cc4c3c2C=NNC4=O)cn1 | 97.9 | 89 | 86 | 97.3 | 87 | 81 | 96.3 | 100 | 99.5 | 0
3 | COc1ccc(-c2coc3ccc(-c4nnc(SCc5ccc(OC)c(C(F)(F)F)c5)o4)cc23)cc1 | 0 | 17 | 17 | 2 | 0 | 0 | 19 | 10 | 13 | 0
4 | c1ccc(Oc2ccc(Nc3ccnc4cc(-c5ccc(CNCCN6CCOCC6)o5)ccc34)cc2)nc1 [GW567145] | 0 | 4 | 10 | 0 | 68 | 3 | 8 | 91 | 0 | 13
5 | Cn1cc(-c2ccc3c(c2)CCN3C(=O)Cc2cccc(F)c2)c2c(N)ncnc21 [GSK2603358] | 0 | 0 | 0 | 0 | 46 | 63 | 0 | 66 | 6 | 0
6 | CC(=O)Nc1nc2cnc(Nc3cc(NC(=O)c4cccc(C5(C#N)CC5)c4Cl)ccc3C)nc2s1 | 2 | 15 | 0 | 0 | 52 | 44 | 0 | 0 | 60 | 93.2
7 | O=C(Nc1cccc(-c2nn3ccccc3c2-c2ccnc(Nc3cccc(C(F)(F)F)c3)n2)c1)c1c(F)cccc1F [GSK292658] | 0 | 20 | 9 | 0 | 92.5 | 78 | 5 | 62 | 36 | 72
8 | c1ccc(-c2n[nH]cc2Nc2ccnc3ccccc23)nc1 [GW694077] | 0 | 0 | 0 | 0 | 10 | 26 | 8 | 12 | 11 | 0
9 | COc1ccc(Nc2nccc(N3CCC(NC(=O)Nc4cccc(OC)c4)C3)n2)cc1 (stereo not drawn) [GSK1379742] | 5 | 7 | 5 | 0 | 17 | 36 | 20 | 35 | 0 | 8
10 | CN(c1ccc(NC(=O)Nc2cc(C(F)(F)F)ccc2F)cc1)c1ccnc(Nc2ccc(S(N)(=O)=O)cc2)n1 [GW809893] | 76 | 70 | 22 | 14 | 94.7 | 98.3 | 82 | 98.6 | 99.8 | 99
11 | Cc1cccc(NC(=O)Nc2ccc(Oc3ncnc4ccn(C)c34)cc2)c1 | 0 | 0 | 0 | 0 | 0 | 99.3 | 64 | 100 | 73 | 10
12 | O=C(Nc1n[nH]c2cc(-c3ccoc3)ccc12)C1CC1 [SB-738481] | 0 | 0 | 7 | 0 | 22 | 27 | 17 | 91.8 | 0 | 0
13 | CCS(=O)(=O)c1ccc(OC)c(Nc2nccc(-c3c(-c4cccc(NC(=O)c5c(F)cccc5F)c4)nn4ncccc34)n2)c1 [GSK326180] | 0 | 0 | 16 | 16 | 64 | 90 | 0 | 0 | 29 | 61
14 | Cl.c1ccc(-c2ccc3c(Nc4ccc5[nH]ccc5c4)ccnc3c2)nc1 [GW440138] | 63 | 63 | 58 | 29 | 53 | 98.1 | 0 | 0 | 92.9 | 17
15 | CC(C)c1nc(-c2cccc(NS(=O)(=O)c3c(F)cccc3F)c2F)c(-c2ccnc(Nc3ccc(N4CCOCC4)nc3)n2)s1 [GSK2008607] | 60 | 82 | 67 | 48 | 98.7 | 98.6 | 0 | 70 | 99.9 | 98.8
